Mito fusion act – blocks mitochondrial division or promotes mitochondrial fusion; 320,000 tested, 0.23% active; Potency, µM (series often up to 46.1 µM), most hits filed as activators; S. cerevisiae fusion-defective mutant growth rescue, CellTiterGlo 48 h; AID 485298; note: nearly all actives have a fitted effect of over 45% in size
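Temperature-sensitive fusion-defective S. cerevisiae (e.g. fzo1-1, mgm1-5) were grown with compound in YPEG medium (3% ethanol, 3% glycerol) for 48 hours at 37C. Growth rescue was measured as viability by CellTiterGlo luminescence after 10 minutes at ambient.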
VDR inh – inhibitors of human vitamin D receptor; P11473; VDR-SRC2-3 peptide fluorescence polarization, 2 h; Potency, µM, usual class: inhibitors; 400,000 tested, 0.93% active; AID 504847
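Fluorescence polarization assay measuring small-molecule disruption of VDR binding to the coregulator peptide SRC2-3. Compounds were pin-transferred (23 nl) into the reagent mix and incubated 2 h at room temperature before reading.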
GLS inh – inhibitors of human glutaminase (GLS); GLS enzymatic activity, qHTS titration; 410,000 tested, 0.21% active; Potency, µM (top dose mostly 45.5 µM), hits mostly inhibitors; AID 624170
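hKGA; 45 mM KH2PO4 pH 8.2 + 0.02% Tween-20; cpd via pin tool; 1 mM Gln soln; GluOx/HRP/Amplex Red; RT 30 min; fluor. t0 & final.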
PKM2 activator – activators of human pyruvate kinase M2; P14618; purified PKM2, Kinase-Glo ATP luminescence, activation; response scale: 0% is enzyme alone, no compound; Potency, µM (doses to about 57.5 µM), hits mostly activators; 260,000 tested, 0.34% active; AID 1631; note: nearly all actives have a fitted effect of over 55% in size
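Kinase-Glo luminescence reports ATP generated from ADP (0.1 mM) and PEP (0.5 mM) by purified hPK-M2 after 1 h at room temperature, pH 7.2 imidazole buffer; intermediate enzyme activity allows detecting inhibitors and activators.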
KAT2A inh – GCN5L2 (KAT2A) acetyltransferase inhibition. Q92830. GCN5L2 HAT assay, ThioGlo1 CoA-SH fluorescence. Potency, µM (highest dose often 58.9 µM), usual class: inhibitors. 390,000 tested, 0.21% active
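Preincubate 20nM GCN5L2 with compound 15 min, RT → add 50uM ThioGlo1 + 75uM H3(1-25) + 70uM acetyl-CoA → read fluorescence 0 and 20 min. Primary qHTS; fluorescent artifacts likely.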
PLK1 PBD inh – blocks phosphopeptide binding to human PLK1 polo-box domain. P53350. Plk1 PBD binding of FITC phosphopeptide, fluorescence polarization. Potency, µM, usual class: inhibitors. 360,000 tested, 2.8% active; note: series mostly up to about 57 µM; nearly all actives have a fitted effect of over 65% in size
Target sequence (P53350 whole entry, looked up, the tested form may be a part): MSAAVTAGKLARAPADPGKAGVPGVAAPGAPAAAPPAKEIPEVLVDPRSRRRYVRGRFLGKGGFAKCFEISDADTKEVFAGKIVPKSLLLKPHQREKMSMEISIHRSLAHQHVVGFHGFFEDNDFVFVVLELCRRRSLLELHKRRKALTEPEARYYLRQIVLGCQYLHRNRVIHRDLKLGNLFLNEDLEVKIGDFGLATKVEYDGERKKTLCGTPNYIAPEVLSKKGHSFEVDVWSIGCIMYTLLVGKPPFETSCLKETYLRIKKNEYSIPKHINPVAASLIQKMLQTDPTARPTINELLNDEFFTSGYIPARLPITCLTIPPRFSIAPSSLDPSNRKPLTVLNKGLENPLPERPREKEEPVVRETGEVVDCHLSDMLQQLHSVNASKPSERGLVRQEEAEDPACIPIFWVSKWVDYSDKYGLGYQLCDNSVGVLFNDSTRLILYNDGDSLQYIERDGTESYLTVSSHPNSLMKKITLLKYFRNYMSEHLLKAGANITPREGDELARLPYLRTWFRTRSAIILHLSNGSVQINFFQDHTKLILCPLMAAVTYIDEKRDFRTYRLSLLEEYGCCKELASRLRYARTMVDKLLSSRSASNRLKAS
Large screens that a line does not name were inactive; ! = a repeat was not active. In the library only some 3.4% were active in any assay of this set; here they are far more common. Calls come from the whole dose curve; as a rule, active = well fitted curve in the direction sought with a large enough effect; inconclusive = small, poorly fitted or top-dose-only effect, or another doubt; inactive = no such curve, though single readings can be large; an effect the other way counts as inactive or inconclusive.

COC(=O)c1c(NC(=O)CN2C(=O)c3ccccc3C2=O)sc(Cc2ccc3c(c2)OCO3)c1C	none
CC(c1ccccc1)C1C(C#N)=C(N)OC2=C1C(=O)CC(C)(C)C2 (stereo unspecified)	none (no result: GLS inh)
O=C1c2cc(S(=O)(=O)N3CCOCC3)ccc2-c2ccc(S(=O)(=O)N3CCOCC3)cc21	none (no result: Mito fusion act, GLS inh, PKM2 activator, KAT2A inh, PLK1 PBD inh)
COc1ccc(NC(=O)C2COc3ccccc3C2)cc1Cl (stereo unspecified)	none (no result: Mito fusion act, PKM2 activator, PLK1 PBD inh)
COC(=O)c1ccccc1NC(=O)CN(c1ccc(Cl)cc1)S(=O)(=O)c1ccc(OC)cc1	none (no result: Mito fusion act, PKM2 activator, PLK1 PBD inh)
O=c1c(O)cc(C2Oc3cc(O)cc(O)c3CC2O)cc2c(C3Oc4cc(O)cc(O)c4CC3O)cc(O)c(O)c12 (stereo unspecified)	VDR inh 3.5µM, KAT2A inh 13µM (no result: Mito fusion act, GLS inh, PKM2 activator, PLK1 PBD inh)
CCNC(=O)/C(C#N)=C/c1c(N2CCN(c3ccccc3)CC2)nc2c(C)cccn2c1=O	none (no result: PKM2 activator)
COC(=O)C1=C(C(=O)OC)[C@@H]2Nc3ccccc3[C@@]23C[C@@H](C(=O)OC)N(S(=O)(=O)c2cccs2)C3=N1	none (no result: Mito fusion act, VDR inh, GLS inh, KAT2A inh, PLK1 PBD inh)
Cc1ccc(NC(=O)CN2C(=O)S/C(=C\c3ccc(OCC(=O)O)c(Br)c3)C2=O)cc1	GLS inh inconclusive, PLK1 PBD inh inconclusive
CC(C)(C)c1ccc(C(=O)Nc2sc3c(c2C#N)CCC(C(C)(C)C)C3)cc1 (stereo unspecified)	none (no result: Mito fusion act, PKM2 activator, PLK1 PBD inh)
O=C(Nc1ccccc1C(=O)Nc1nnc(C(F)(F)F)s1)c1ccccc1Cl	Mito fusion act inconclusive, PLK1 PBD inh 27µM
O=C(NCc1ccco1)C1CC(=O)N(c2ccc(O)cc2)C1 (stereo unspecified)	PLK1 PBD inh 3.4µM
Cc1coc2c1C(=O)C(=O)c1c-2ccc2c1CCCC2(C)C	VDR inh 28µM, KAT2A inh 28µM, PLK1 PBD inh inconclusive
O=c1oc2ccccc2cc1-c1nc(-c2cccs2)cs1	PLK1 PBD inh 11µM
COc1ccc(C2CC(=O)c3cnc(N4CCN(Cc5ccccc5)CC4)nc3C2)cc1 (stereo unspecified)	GLS inh inconclusive, PLK1 PBD inh 21µM
COc1ccc(/C=C2\SC(=S)N(C(Cc3ccccc3)C(=O)O)C2=O)cc1 (stereo unspecified)	PLK1 PBD inh 26.7µM
Cc1cc(Cl)nc2c(C(C)C)cccc12	PLK1 PBD inh 16.8µM
Cc1ccc(NNC(N)=S)cc1Cl	VDR inh 79µM
COc1cccc(N2CCN(C(=O)c3cccc(N4C(=O)NC5CC4(C)Oc4c(OC)cccc45)c3)CC2)c1 (stereo unspecified)	none (no result: PKM2 activator)
O=C(Nc1nc2ccc(F)cc2s1)c1nc(S(=O)(=O)Cc2ccccc2)ncc1Cl	VDR inh inconclusive (no result: Mito fusion act, PKM2 activator, PLK1 PBD inh)
NC(c1csc(Nc2ncccn2)n1)c1ccccc1Cl (stereo unspecified)	none (no result: Mito fusion act, VDR inh, PKM2 activator, KAT2A inh)
c1ccc2c(CN3CCOCC3)c3ccccc3c(CN3CCOCC3)c2c1	none
C/C(=N\NC(=O)CN(c1ccccc1Br)S(C)(=O)=O)c1cccs1	PLK1 PBD inh 26.7µM
Cc1ccc(-c2cc(C(F)(F)F)n3nc(C(=O)Nc4ccon4)cc3n2)cc1C	VDR inh 89.1µM, GLS inh inconclusive
Cc1cc(O)c(C=O)c2c1C(=O)Oc1c(CO)c(O)c3c(c1O2)C(O)OC3=O (stereo unspecified)	VDR inh 18µM, KAT2A inh 16µM, PLK1 PBD inh 7.5µM
c1nc(NC2CCNCC2)c2cc(-c3ccoc3)ccc2n1	VDR inh 20µM, KAT2A inh 20µM (no result: Mito fusion act, GLS inh, PKM2 activator, PLK1 PBD inh)
C=CCOc1ccccc1/C=c1\sc2nc(=O)c(C)nn2c1=O	VDR inh 71µM, PLK1 PBD inh inconclusive
COc1ccc(NC(=O)CN(c2c(C)cccc2C)S(C)(=O)=O)cc1	none
CC(=O)N/C(=C\c1ccc(F)cc1)C(=O)N(C)C	none
CCOC(=O)c1sc(NC(=S)NC(=O)CC(C)C)cc1C	PLK1 PBD inh 27µM
CN1c2ccsc2/C(=N/Nc2ccc(F)cc2)CS1(=O)=O	GLS inh inconclusive, PLK1 PBD inh 27µM
Cc1ccc(-c2nc3ccccc3c(=O)n2NC(=S)N(C)C)cc1	PLK1 PBD inh 27µM
CCn1c(C(=O)OC)cc2c1ccn2-c1ccc(F)cc1	VDR inh inconclusive, GLS inh inconclusive, PLK1 PBD inh 2.99µM
CCOc1ccc(N2CC(C(=O)NCc3cccc(C)c3)CC2=O)cc1 (stereo unspecified)	KAT2A inh inconclusive, PLK1 PBD inh 6µM
O=C(NCCc1cn[nH]c1)C1CCC(=O)N(CCc2cccc(F)c2)C1 (stereo unspecified)	VDR inh inconclusive, GLS inh inconclusive, PLK1 PBD inh 3.36µM (no result: PKM2 activator)
O=[N+]([O-])c1ccc2c(c1)N([O-])C1(CCCCC1)[N+]2=O	VDR inh inconclusive, PLK1 PBD inh 12µM
Cc1ccc(S(=O)(=O)N2C(=O)[C@@H]3Cc4ccccc4CN3C2=O)cc1	none (no result: PKM2 activator)
Cc1ccc(N2C(S)=C(C#N)C(=O)NC2c2cccs2)cc1 (stereo unspecified)	VDR inh 25µM, PLK1 PBD inh 27µM
O=C1c2ccccc2-c2onc3ccc(NCCCn4ccnc4)c1c23	PLK1 PBD inh 1.5µM
COCCNC(=O)C(C)N1c2cccc3cccc(c23)S1(=O)=O (stereo unspecified)	PLK1 PBD inh inconclusive
Cc1nc2c(ccc3nc(NC(=O)c4ccc5c(c4)OCCO5)sc32)s1	none
O=C(O)c1ccc(NNC(=S)Nc2cc(C(F)(F)F)ccc2Cl)cc1	VDR inh 22µM, PLK1 PBD inh 21µM
Cc1ccc2nc(Cl)c(CNCc3ccccc3)cc2c1	PLK1 PBD inh 24µM
CC(C)(C)C1CCc2c(sc(NC(=O)c3cc4ccccc4c(=O)o3)c2C(N)=O)C1 (stereo unspecified)	none (no result: Mito fusion act, PKM2 activator, PLK1 PBD inh)
CCC(C)C(N)C(=O)O (stereo unspecified)	none (no result: Mito fusion act, PKM2 activator, PLK1 PBD inh)
O=C(NC1CC1)c1cc(-c2ccco2)nc2ccccc12	GLS inh inconclusive, PKM2 activator inconclusive, KAT2A inh inconclusive, PLK1 PBD inh 21µM
CN(C)CCCNc1nc(-c2ccccc2)c2c(c1C#N)CC(C)(C)OC2	PLK1 PBD inh 24µM
O=C(Nc1ccccc1)c1ccc(-n2nncc2-c2ccccc2)cc1	none (no result: Mito fusion act, GLS inh, PKM2 activator, KAT2A inh, PLK1 PBD inh)
CC(C)C(C(=O)NC1CCCC1)N(CC1CCCO1)C(=O)CNS(=O)(=O)c1ccccc1 (stereo unspecified)	none (no result: PKM2 activator)

Bioassay records from PubChem BioAssay.
